In PubChem BioAssay (NCATS):
Records with an inconclusive call do not appear. Activity calls are given as the source filed them. Calls come from the whole dose curve; as a rule, active = well fitted curve in the direction sought with a large enough effect; inconclusive = small, poorly fitted or top-dose-only effect, or another doubt; inactive = no such curve, though single readings can be large; an effect the other way counts as inactive or inconclusive.

Experiments:
[1] = target: Cytochrome P450 3A7 (Homo sapiens) (UniProt P24462); experiment: Cytochrome P450 family 3 subfamily A member 7 (CYP3A7) small molecule antagonists: luciferase biochemical qHTS assay (AID 1963596); note: % is set by controls: 0 for no effect and ±100 for the full control effect; nearly all actives have a fitted effect of over 40% in size
Summary of the method: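 P450-Glo luminescent assay: CYP3A7 enzyme converts a proluciferin substrate to luciferin, detected by luciferase reagent; light proportional to activity. Compounds in DMSO preincubated 10 min with enzyme-substrate mix at room temperature, then NADPH regeneration added for 1 h.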

[2] = Viability qHTS for spleen associated tyrosine kinase inhibitor (SYKi) drug resistant MV4-11 cells (AID 1963824); note: nearly all actives have a fitted effect of over 35% in size; note: potency is the fitted concentration of half-maximal effect
Summary of the method: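 SYK inhibitor-resistant MV4-11 AML cells, 500 per well, added to predispensed compounds and incubated 72 hr at 37 C, 5% CO2. Viability measured by CellTiter-Glo luminescence after 10 min at room temperature.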

[3] = Cellular viability qHTS for adrenocortical cancer (ACC) cell line SW-13 (AID 1963989); details: SW-13 ACC cells viability, CellTiter-Glo, 48 h; activity (max response): active compounds read low; note: nearly all actives have a fitted effect of over 65% in size; note: potency is the fitted concentration of half-maximal effect;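 for activity (max response): cells grown in serum-free medium with ITS supplement; % is set by controls: 0 for no effect and ±100 for the full control effect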
Summary of the method: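 SW-13 cells in ITS-supplemented serum-free DMEM were plated overnight, then exposed for 48 h at 37C to compound titrations (up to 46 uM final). Viability was read by CellTiter-Glo luminescence; four-parameter logistic fits gave IC50 and efficacy.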

[4] = Cellular viability qHTS for adrenocortical cancer (ACC) cell line NCI-H295R (AID 1963990); note: nearly all actives have a fitted effect of over 60% in size; note: potency is the fitted concentration of half-maximal effect
Summary of the method: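 Luminescent ATP read-out (CellTiter-Glo, 20 min RT) after 48 h drug exposure of NCI-H295R cells; a titration up to 46 uM final. Data normalized to doxorubicin (100% inhibition) and DMSO (0%); 4-parameter fit gives IC50, max response.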

Cytochrome P450 3A7 (Homo sapiens), sequence (P24462 whole entry, looked up): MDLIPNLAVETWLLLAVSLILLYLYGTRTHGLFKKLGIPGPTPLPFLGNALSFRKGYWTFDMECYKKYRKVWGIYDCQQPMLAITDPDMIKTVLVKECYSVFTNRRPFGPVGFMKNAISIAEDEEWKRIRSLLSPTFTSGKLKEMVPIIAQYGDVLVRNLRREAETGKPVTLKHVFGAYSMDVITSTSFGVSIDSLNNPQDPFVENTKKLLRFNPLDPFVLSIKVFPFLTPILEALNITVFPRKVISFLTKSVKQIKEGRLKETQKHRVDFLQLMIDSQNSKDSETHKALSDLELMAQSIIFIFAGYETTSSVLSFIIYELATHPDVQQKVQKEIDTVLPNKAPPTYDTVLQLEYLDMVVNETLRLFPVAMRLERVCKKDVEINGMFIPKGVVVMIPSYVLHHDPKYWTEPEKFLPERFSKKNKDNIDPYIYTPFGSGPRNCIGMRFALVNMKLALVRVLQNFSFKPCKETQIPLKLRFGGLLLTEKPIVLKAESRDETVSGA

CC(=O)O[C@H]1C[C@@H]2CC[C@@H]3[C@H](CC[C@@]4(C)[C@H]3C[C@H]([N+]3(C)CCCCC3)[C@@H]4OC(C)=O)[C@@]2(C)C[C@@H]1N1CCCCC1
inactive: Potency [1] | Potency [2] | activity (max response) [3] 0.69% | Potency [4]

Cc1ncc([N+](=O)[O-])n1C
inactive: Potency [1] | Potency [2] | activity (max response) [3] 9.67% | Potency [4]

Cc1nc2n(c(=O)c1CCN1CCC(c3noc4cc(F)ccc34)CC1)CCC[C@H]2O
inactive: Potency [1] | Potency [2] | activity (max response) [3] 4.14% | Potency [4]

CCOc1cc2ncc(C#N)c(Nc3ccc(F)c(Cl)c3)c2cc1NC(=O)/C=C/CN(C)C
inactive: Potency [1]
active: Potency [2] 235 nM | Potency [3] 631 nM | Potency [4] 3550 nM

CNC(=O)c1c(I)c(NC(=O)CCCCC(=O)Nc2c(I)c(C(=O)O)c(I)c(C(=O)NC)c2I)c(I)c(C(=O)O)c1I
inactive: Potency [1] | Potency [2] | activity (max response) [3] -7.54% | Potency [4]

O=C1NC(=O)[C@@]2(CCOc3ccc(F)cc32)N1
inactive: Potency [1] | Potency [2] | activity (max response) [3] 3.16% | Potency [4]

CCCCCCCCCCCCCCCC(=O)O
inactive: Potency [1] | Potency [2] | activity (max response) [3] 8.9% | Potency [4]

CN1CCN(N)CC1
inactive: Potency [1] | Potency [2] | activity (max response) [3] -3.26% | Potency [4]

CC(=O)OCC(=O)Nc1cc(C#N)cc(NC(=O)COC(C)=O)c1Cl
inactive: Potency [1] | Potency [2] | activity (max response) [3] -0.531% | Potency [4]

O=C(O)c1ccccc1-c1ccc(C(F)(F)F)cc1
inactive: Potency [1] | Potency [2] | activity (max response) [3] 8.51% | Potency [4]

O=c1[nH]c(=O)n([C@H]2C[C@H](O)[C@@H](CO)O2)cc1Br
active: Potency [2] 8410 nM
inactive: Potency [1] | activity (max response) [3] -6.63% | Potency [4]
